Measurements published in PubChem BioAssay (NCATS).
Inconclusive results are not listed. Calls follow the shape of the dose curve; as a rule, active = well fitted curve in the direction sought with a large enough effect; inconclusive = small, poorly fitted or top-dose-only effect, or another doubt; inactive = no such curve, though single readings can be large; an effect the other way counts as inactive or inconclusive. Square brackets hold non-standard residues; d marks the D form. Peptide text beside a SMILES is read from it. * marks the point of attachment. ξ: configuration not given here. Hexanoyl = CCCCCC(=O)*; ξL = CC(C)CC(N)C(=O)O

Experiment: HPAF-II 18hr Apoptosis Induction qHTS against the NCATS CANVASS Library (AID 1347360)
Conditions: HPAF-II caspase-3/7 luminescence; series mostly up to 46.1 µM; caspase activation: at the top concentration
Outline: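 Caspase-Glo 3/7 luminescence (DEVD substrate) after 15 min RT; HPAF-II, 500 cells/well, 18 h compound exposure at 37 degrees C, qHTS series; doxorubicin control 0.1nM - 4uM.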
Also: 0% is about no effect.

Caspase activation, inactive:
C=C[C@@]1(C)CC[C@@H]([C@H](C)C(C)=O)O1 -3.25%
C/C=C(/CO)C(=O)O[C@@H]1[C@H](O)[C@@H](C(=O)OC)O[C@@H]2C[C@H]3OC(n4cnc5c(N)ncnc54)[C@H](OC)[C@H]3O[C@@]12O (some centres undefined) -2.16%
C/C=C/[C@H]1[C@H]2C(=O)c3c(O)c(C)c(O)c(C)c3[C@]1(C(=O)O)C(=O)C=C2C -2.31%
C[C@@]12C[C@@H](C[C@@H]3C(=O)O[C@@H](c4ccoc4)[C@H](OC(=O)c4ccccc4)[C@@H]31)OC2=O -1.32%
C=C1CCC2C(C)(C(=O)O)CCC(CC/C(C)=C/C(=O)NC(CCC(N)=O)C(=O)O)[C@@]2(C)C1 (some centres undefined) 1.52%
C=C1[C@@]2(C)CC3C4(C)CCC(O)C(C)(C)C4CCC3(C)[C@]1(C(=O)OC)C(=O)C(C)(O)C2=O (some centres undefined) -2.52%
CC(C)=CCC[C@]1(C)[C@H]2CC(=O)[C@@]3(CO3)[C@@H]1C2 2.13%
CCCCCC(=O)N[C@@H](CC(C)C)C(=O)N[C@H](C=O)CCC(=O)O (Hexanoyl-Leu-Glu-aldehyde) 2.28%
COc1ccc([C@@H]2c3cc4c(cc3C(=O)C(C)C2C)OCO4)cc1OC (some centres undefined) -1.29%
CC1(C)CC[C@]2(CO)CC[C@]3(C)C(=CCC4[C@@]5(C)CC[C@H](O)C(C)(C)C5CC[C@]43C)C2C1 (some centres undefined) 3.03%

Experiment: HEK293 12hr Apoptosis Induction qHTS against the NCATS CANVASS Library (AID 1347361)
Conditions: HEK293 caspase-3/7 Caspase-Glo luminescence; series mostly up to 46.1 µM; caspase activation: at the top concentration
Outline: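 500 HEK293 cells/well; cpds pin-transferred, 11-pt conc series; 12 h, 37 degrees C/5% CO2; Caspase-Glo 3/7 added, 15 min RT dark; luminescence.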

Caspase activation, inactive:
CC(=O)N[C@H](C)c1nc(/C=C/C=C/C(=O)CC2CC(=O)CC[C@]2(C)O)cs1 (some centres undefined) -2%
CN1C(=O)C(=O)N2C(=C[C@]3(c4c[nH]c5ccccc45)c4ccccc4N[C@H]23)C1=O 2.76%
CN1CC[C@]23c4ccccc4N[C@H]1[C@]21CCN(C)[C@H]3Nc2ccccc21 2.62%
C/C=C1/C2=CCCN3C(=O)O[C@H]([C@H]1O)[C@H]23 -2.13%
O=C1CC(c2ccc(O)cc2)Oc2ccccc21 (centres undefined) -8.84%
COC1C(C)OC(OCC23C[C@@H]4[C@H](C)CC[C@H]4C4(C=O)CC2C=C(C(C)C)C34C(=O)O)[C@@H](O)[C@H]1O (some centres undefined) -1.62%
COc1ccc(-c2oc3cc(OC)cc(OC)c3c(=O)c2O)cc1 13%
CC[C@@H](C)[C@H]1NC(=O)C(CC(C)C)NC(=O)[C@@H](CC(C)C)NC(=O)[C@H](Cc2c[nH]c3ccccc23)NC(=O)CNC(=O)[C@@H](CC(N)=O)NC1=O (stereo partly drawn) (cyclo(GW[dL][ξL][dI][dN])) -1.63%
C=C(Cl)[C@](Cl)(CBr)CC[C@@H](Br)C(C)(C)Cl 7.82%
CC[C@@H]1C[C@@]2(CC)OC(=O)[C@@]3(CC)[C@H](CC)[C@@H]1[C@@H]23 3.47%
[C-]#[N+][C@@]12C(=O)[C@@H]3[C@@H](O[C@@]4(C(=O)N(C)c5cccc1c54)C3(C)C)C(=O)[C@@]2(C)C=C 1.37%
C[C@@]12CCC[C@@](C)(C(=O)OP(=O)(O)OC[C@H]3O[C@@H](n4cnc5c(N)ncnc54)[C@H](O)[C@@H]3O)[C@H]1C[C@@H](O)[C@@]13C[C@@H](CC[C@@H]21)[C@](C)(O)C3 -2.26%
CCC(C)=C1OC(=O)[C@H](C)[C@H](O)[C@H](Cc2cccnc2)NC(=O)C(NC(=O)c2ncccc2O)C(C)OC1=O (some centres undefined) -1.3%
O=C1OC(CCO)c2cccc(O)c21 (centres undefined) 1.1%
C=C1C[C@]23C=CC(=O)[C@@](C)(CCCC(C)C(=O)N[C@@H](CO)C(=O)O)[C@@H]2C[C@@H]1CC3 (some centres undefined) -1.06%
COc1cc2ccc(=O)oc2c(O)c1O[C@@H]1O[C@H](CO)[C@@H](O)[C@H](O)[C@H]1O 3.43% [at 27.5 µM]
C/C(=C\[C@@H](C)CC/C=C/CC/C=C/C(=O)O)[C@@H](O)[C@H](C)C(=O)CCCC1CC(=O)NC(=O)C1 -1.63%
O=C1CC(c2ccc(O)cc2)Oc2cc(O)cc(O)c21 (centres undefined) -3%
O=C1CC(c2ccc(O)cc2)Oc2cc(O)ccc21 (centres undefined) -7.66%
O=Cc1ccc2n1C[C@]1(OC2)O[C@H](CO)[C@@H](O)[C@@H]1O 1.82%
C=C[C@@]1(C)CC[C@@H]([C@H](C)C(C)=O)O1 3.03%
C/C=C(/CO)C(=O)O[C@@H]1[C@H](O)[C@@H](C(=O)OC)O[C@@H]2C[C@H]3OC(n4cnc5c(N)ncnc54)[C@H](OC)[C@H]3O[C@@]12O (some centres undefined) 1.12%
C=C1CCC2C(C)(C(=O)O)CCC(CC/C(C)=C/C(=O)NC(CCC(N)=O)C(=O)O)[C@@]2(C)C1 (some centres undefined) 2.89%
C=C1[C@@]2(C)CC3C4(C)CCC(O)C(C)(C)C4CCC3(C)[C@]1(C(=O)OC)C(=O)C(C)(O)C2=O (some centres undefined) 2.21%
